From PubChem BioAssay
Rows were chosen to be rich in hits. Some 7.7% of all compounds tested hit in one or more screens of this group.
FMDV inh – blocks foot and mouth disease virus; FMDV antiviral cell-based qHTS; Potency, µM (highest dose often 57.9 µM), actives largely listed as inhibitors; hit rate 1.2% among 410,000; AID 1159524; calls by dose curve; tested in HEK293T cells; note: read-out not given here; nearly all actives have a fitted effect of over 45% in size
HCMV antiviral – blocks human cytomegalovirus replication | HFF cells, HCMV-luciferase reporter, 72 h; active compounds read low | hit rate 4.5% among 410,000 | activity change, negative = inhibition, % at 57.5 µM | AID 1259415; in the data active = activity change below about -60%; inconclusive = no clear call, values can overlap the other calls; inactive = above about -39%
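Two compound doses tested in HFFs infected with HCMV-luciferase, MOI 1 PFU/cell, 72 h at 37C. Lysate luminescence read with OneGlo; data normalized against buffer-only and 10uM Salinomycin inhibitor controls.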
TbPYK inhibitor – T. brucei pyruvate kinase inhibition; Q57TT1; TbPYK enzyme, Kinase-Glo Plus ATP luminescence, 45 min; Potency, µM (titrated, usually from 76.8 µM), hits mostly inhibitors; hit rate 0.12% among 410,000; note: nearly all actives have a fitted effect of over 50% in size
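Screened from lowest to highest concentration, compounds were pinned into TbPYK/substrate mixtures, and ADP (130 uM final) was added. Plates sat at room temperature for 45 min prior to Kinase-Glo Plus detection by luminescence.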
RE007 growth inh – less growth of the S. pombe RE007 Vpr strain; S. pombe RE007 Vpr strain, BacTiter-Glo ATP luminescence, 24 h; Potency, µM (series often up to 92.2 µM), hits mostly inhibitors; hit rate 0.21% among 360,000; AID 651644; active = well fitted falling curve with a large enough effect; inconclusive = small, poorly fitted or top-dose-only effect; inactive = no such curve, though single readings can be large or run the other way; note: nearly all actives have a fitted effect of over 50% in size
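Fission yeast RE007 carrying one integrated HIV-1 vpr copy, seeded at OD 0.01 in PMG+AL medium with 23 nL pinned compound. Grown 24 h at 30 degrees; viability read by BacTiter-Glo luminescence after 5 min.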
FBPA Giardia inh – inhibitors of Giardia lamblia fructose-1,6-bisphosphate aldolase | purified Giardia FBPA | Potency, µM (titrated, usually from 59.6 µM), hits mostly inhibitors | hit rate 0.71% among 290,000; note: nearly all actives have a fitted effect of over 55% in size
Target sequence (A8B2U2 whole entry, looked up): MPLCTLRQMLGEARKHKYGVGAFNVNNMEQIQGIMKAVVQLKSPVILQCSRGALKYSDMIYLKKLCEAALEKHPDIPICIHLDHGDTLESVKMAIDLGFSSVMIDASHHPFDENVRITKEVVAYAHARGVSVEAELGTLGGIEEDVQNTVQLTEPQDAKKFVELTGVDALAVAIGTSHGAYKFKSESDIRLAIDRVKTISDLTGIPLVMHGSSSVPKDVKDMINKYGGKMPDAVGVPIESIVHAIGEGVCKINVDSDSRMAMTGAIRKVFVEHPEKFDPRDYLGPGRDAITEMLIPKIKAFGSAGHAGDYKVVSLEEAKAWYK
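Giardia FBPA (40 nM reagent) was preincubated 10 min at RT with compound (up to 57.5 uM final), then substrate plus GAPDH/TPI/NAD/arsenate coupling system with diaphorase/resazurin was added; resorufin fluorescence (525/598 nm) was read after 20 min.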
Sm TGR inh – S. mansoni TGR enzyme inhibition | purified TGR, DTNB reduction, TNB absorbance 405 nm | Potency, µM (top dose mostly 114 µM), hits mostly inhibitors | hit rate 3% among 360,000 | AID 485364; note: nearly all actives have a fitted effect of over 60% in size
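Kinetic colorimetric format: TGR-catalysed, NADPH-driven DTNB reduction monitored via TNB absorbance. Enzyme dispensed at 20 nM; compound exposure 15 min at room temperature before reaction start.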
Hits are given with their value; [ ] = dose if it differs, or a comment. Unless noted, calls come from the whole dose curve; as a rule, active = well fitted curve in the direction sought with a large enough effect; inconclusive = small, poorly fitted or top-dose-only effect, or another doubt; inactive = no such curve, though single readings can be large; an effect the other way counts as inactive or inconclusive.

What do the screens show for `CSc1ncc(C(=O)Nc2cccc(Cl)c2C)c(-c2ccccc2)n1`?
FMDV inh: inactive; HCMV antiviral: inactive; TbPYK inhibitor: inactive; Sm TGR inh: inactive

How did CC(=O)Nc1cc(-c2cccc(C(=O)NCCN(C)C)c2)cn2c(-c3cccc(C(F)(F)F)c3)cnc12 do in these assays?
FMDV inh: inactive; HCMV antiviral: -100; TbPYK inhibitor: inactive; RE007 growth inh: inactive

What do the screens show for `CCCOc1ccc(C(=O)C(CN2CCOCC2)c2ccccc2)cc1` (centres undefined)?
FMDV inh: 14µM; HCMV antiviral: -104; TbPYK inhibitor: inactive; RE007 growth inh: inactive; FBPA Giardia inh: inactive; Sm TGR inh: inactive

What do the screens show for `COc1c(O)cc2oc3cc(O)c(CC=C(C)C)c(O)c3c(=O)c2c1CC=C(C)C`?
FMDV inh: inactive; FBPA Giardia inh: inactive

Results for CCOC(=O)[C@]12Cc3cc4c(cc3[C@H]1N(Cc1ccccc1)C(=O)c1ccccc12)OCO4 ?
FMDV inh: inactive; HCMV antiviral: inactive; TbPYK inhibitor: inactive; RE007 growth inh: inactive

How did CCOC(=O)c1cc(-c2ccccc2)n(-c2cccc(C(=O)N(CC)c3ccccc3)c2)c1C do in these assays?
FMDV inh: inactive; HCMV antiviral: inactive; TbPYK inhibitor: inactive[15.4 µM]; Sm TGR inh: inactive

Results for FC(F)(F)c1ccncc1-c1nnnn1-c1ccc(Cl)cc1 ?
FMDV inh: inactive; HCMV antiviral: inconclusive; TbPYK inhibitor: inactive; RE007 growth inh: inactive; FBPA Giardia inh: inactive; Sm TGR inh: inactive

How did COc1ccc(NC(=S)Nc2ccccc2)cc1 do in these assays?
FMDV inh: inactive; HCMV antiviral: inconclusive; TbPYK inhibitor: inactive; RE007 growth inh: inactive; FBPA Giardia inh: inactive; Sm TGR inh: inactive

How did CCn1c(=O)c(C(=O)Nc2ccc(C(C)=O)cc2)nc2ccccc21 do in these assays?
FMDV inh: inactive; HCMV antiviral: inactive; TbPYK inhibitor: inactive; Sm TGR inh: inactive

How did COc1ccc(OCc2cc(-c3ccc(Cl)cc3)no2)cc1 do in these assays?
FMDV inh: inactive; HCMV antiviral: inactive; TbPYK inhibitor: inactive; RE007 growth inh: inactive; FBPA Giardia inh: inactive; Sm TGR inh: inactive

What do the screens show for `N/C(=N\OC(=O)c1ccccc1)c1ccccn1`?
FMDV inh: 10µM; HCMV antiviral: inactive; TbPYK inhibitor: inconclusive; RE007 growth inh: inconclusive; FBPA Giardia inh: inactive; Sm TGR inh: inactive

How did CCc1cc(C(c2ccccn2)N2CCN(C)CC2)c(NC(=O)c2ccccc2)s1 (centres undefined) do in these assays?
FMDV inh: inactive; HCMV antiviral: inactive; TbPYK inhibitor: inactive; RE007 growth inh: inactive; FBPA Giardia inh: inactive; Sm TGR inh: 11.2µM

What do the screens show for `Cc1ccc(NC(=O)c2cc(S(=O)(=O)N3CCCC(C)C3)cn2C)c(Br)c1` (centres undefined)?
FMDV inh: inactive; HCMV antiviral: inactive; TbPYK inhibitor: inactive; Sm TGR inh: inactive

What do the screens show for `CCCCc1nc2ccccc2c(=O)n1-c1ccc(Cl)cc1[N+](=O)[O-]`?
FMDV inh: inactive; HCMV antiviral: -62; TbPYK inhibitor: inactive; RE007 growth inh: inactive; FBPA Giardia inh: inactive; Sm TGR inh: inactive

Results for Cn1cnnc1Sc1ccc(/C=C/C(=O)c2ccc(O)cc2)cc1[N+](=O)[O-] ?
FMDV inh: inconclusive; HCMV antiviral: -101; TbPYK inhibitor: inactive; RE007 growth inh: inactive; FBPA Giardia inh: inactive

What do the screens show for `COc1cccc(/C=N/Nc2ncnc(Cl)c2N)c1O`?
FMDV inh: inactive; HCMV antiviral: -97; TbPYK inhibitor: inactive; RE007 growth inh: inactive; FBPA Giardia inh: inconclusive; Sm TGR inh: inactive

What do the screens show for `N#CC1=C(N)C2=CCCC[C@H]2[C@H](c2cccc(F)c2)C1(C#N)C#N`?
FMDV inh: inactive; HCMV antiviral: inactive; TbPYK inhibitor: inactive; RE007 growth inh: inactive; FBPA Giardia inh: inactive; Sm TGR inh: inconclusive

Results for O=C(CCN1CCCCCC1)Nc1cccc(Cl)c1 ?
FMDV inh: inactive; HCMV antiviral: -60; TbPYK inhibitor: inactive; RE007 growth inh: inactive; FBPA Giardia inh: inactive; Sm TGR inh: inactive

What do the screens show for `C#Cc1ccc([C@H]2C=C(C(=O)O)O[C@@H](OCc3ccc(CO)cc3)C2)cc1`?
FMDV inh: inactive; HCMV antiviral: inactive; TbPYK inhibitor: inactive; RE007 growth inh: inactive; FBPA Giardia inh: inactive; Sm TGR inh: 35µM

What do the screens show for `CCOC(=O)[C@]12Cc3ccc(C)cc3[C@H]1N(C1CCCCC1)C(=O)c1ccccc12`?
FMDV inh: 6.3µM; HCMV antiviral: -101; TbPYK inhibitor: inactive; RE007 growth inh: inactive

How did O=C1C=CC2C3C(=O)N(c4ccccc4)C(=O)C3C1N2Cc1ccccc1 (centres undefined) do in these assays?
FMDV inh: 10µM; HCMV antiviral: -77.9; TbPYK inhibitor: inactive; RE007 growth inh: inactive

What do the screens show for `CN1CCCN(c2cc(-c3ccc4ccccc4c3)nc3ccnn23)CC1`?
FMDV inh: inactive; HCMV antiviral: -90.6; TbPYK inhibitor: inactive; RE007 growth inh: inactive

Results for Cc1cc(=O)oc(C)c1C(=O)NNC(=O)C1(C)CC1Br (centres undefined) ?
FMDV inh: inactive; HCMV antiviral: inactive; TbPYK inhibitor: inactive; RE007 growth inh: inactive; FBPA Giardia inh: inactive; Sm TGR inh: inactive

How did CCOc1ccc(C(=O)NCC(=O)OCc2c(F)cccc2Cl)cc1OCC do in these assays?
FMDV inh: inactive; HCMV antiviral: inconclusive; TbPYK inhibitor: inactive; RE007 growth inh: inactive; FBPA Giardia inh: inactive; Sm TGR inh: inactive

What do the screens show for `CCCn1c(-c2ccc(S(=O)(=O)N3CCOCC3)cc2)csc1=Nc1ccc(OCC)cc1`?
FMDV inh: inactive; HCMV antiviral: inactive; TbPYK inhibitor: inactive; Sm TGR inh: inactive

How did CCOC(=O)CC(C(=O)OCC)C1CCCCC1=O (centres undefined) do in these assays?
FBPA Giardia inh: inactive

What do the screens show for `COC(=O)CSc1nnc2n1C(C)(C)Cc1ccccc1-2`?
FMDV inh: inactive; HCMV antiviral: inactive; TbPYK inhibitor: inactive; RE007 growth inh: inactive; FBPA Giardia inh: inactive; Sm TGR inh: inactive

How did CCOC(=O)c1ccc(NC(=O)Cn2nc(C)c3ccccc3c2=O)cc1 do in these assays?
FMDV inh: inactive; HCMV antiviral: inactive; TbPYK inhibitor: inactive; RE007 growth inh: inactive; FBPA Giardia inh: inactive; Sm TGR inh: inactive

What do the screens show for `O=C(COC(=O)C1CCCCC1C(=O)N1CCc2ccccc21)NCc1ccco1` (centres undefined)?
FMDV inh: inactive; HCMV antiviral: inconclusive; TbPYK inhibitor: inactive; RE007 growth inh: inactive; FBPA Giardia inh: inactive; Sm TGR inh: 25µM

What do the screens show for `COc1cccc(C(=O)NCC(c2ccc(N(C)C)cc2)N2CCCC2)c1OC` (centres undefined)?
FMDV inh: inactive; HCMV antiviral: inactive; TbPYK inhibitor: inactive; Sm TGR inh: inactive

What do the screens show for `Cn1nnc(NC(=S)NC(=O)c2ccco2)n1`?
FMDV inh: inactive; HCMV antiviral: inactive; TbPYK inhibitor: inactive; RE007 growth inh: inactive; FBPA Giardia inh: 1.3µM; Sm TGR inh: inconclusive
